Test results as given in PubChem BioAssay (NCI).
The panel holds about 83,000 compounds, 20% with a hit somewhere; the sample as a whole holds those more often.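 96-well plates, one dose, 48 hours. Percent growth reported; active if below 10.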 Active and inactive are the calls of the source.

What was measured:
Test in all cases: NCI-60 one-dose screen, 48 h (100 = growth as untreated, 0 = no growth, -100 = all killed)
Conditions in all cases: 10 µM
[1] = system: SK-MEL-2 melanoma
[2] = system: EKVX NSCLC
[3] = system: SN12C renal
[4] = system: UO-31 renal
[5] = system: TK-10 renal
[6] = system: ACHN renal
[7] = system: CAKI-1 renal
[8] = system: A498 renal
[9] = system: MOLT-4 leukemia
[10] = system: CCRF-CEM leukemia

Measured: growth

CN1C(=O)/C(=C/c2nccs2)SC1=S
inactive: [1] 96.9% | [2] 80.7% | [3] 75.8% | [4] 78.7% | [5] 162% | [6] 88.1% | [7] 72.9% | [8] 109% | [9] 98.8%

COc1cc(/C=C/C(=O)c2cc(OC)c(OC)c(OC)c2)ccc1Oc1nc(Nc2ccc(F)cc2)nc(N(C)C)n1
active: [1] -49.4% | [3] -89.3% | [4] -100% | [6] -82.3% | [8] -1.01% | [10] 3.77% | [9] 4.87%
inactive: [2] 20.6% | [5] 28.6% | [7] 11.5%

CCCCCCCCCCCCCCCCCCCC(=O)NCCc1c[nH]c2ccc(OC(=O)NOCCOCCOCCOCCOCCOCCOCCOCCOCCOCCOCCOCCOCCOCCOCCOCCOCCOCCOCCOCCOCCOCCOC)cc12
active: [1] -68.5% | [3] -17.4% | [7] 7.27% | [9] -11.7%
inactive: [2] 35.6% | [4] 61.8% | [5] 51.2% | [6] 40.7% | [8] 63.1%

CC(C)(C)c1ccc(NCc2cn(-c3ccc(C(=O)O)cc3)nc2-c2ccc(C#N)cc2)cc1
active: [2] -36.7% | [9] 8.13%
inactive: [1] 53.1% | [3] 16.1% | [4] 35.7% | [6] 27% | [7] 34.4% | [8] 58.2% | [10] 16.3%

Cc1noc2c(Cc3ccccc3)nn(CC(=O)N/N=C/c3ccc(Cl)cc3)c(=O)c12
active: [3] 7.85% | [4] -40.5% | [5] 4.87% | [6] -16.5% | [8] -58.1%
inactive: [1] 94.3% | [2] 72.9% | [10] 97.3% | [9] 102%

O=C(CSc1nnc(-c2ccc3nc(-c4ccc(Cl)cc4)[nH]c3c2)o1)Nc1ccc(Cl)cc1
inactive: [8] 26%
active: [1] -25.2% | [2] 5.97% | [3] -93.7% | [4] -45.4% | [6] -89.7% | [7] -35.6% | [10] -1.24% | [9] -4.88%

CC(C)c1ccc(C(=O)Nc2sc3c(c2C(N)=O)CCC(=O)C3=O)cc1
inactive: [1] 98.8% | [2] 87.9% | [3] 94.7% | [4] 59.7% | [6] 93.6% | [7] 91.9% | [8] 130% | [10] 86.4% | [9] 72.4%

CC(=O)Nc1ccc(-c2cn(-c3cccc(C(=O)Nc4ccc(Cl)c(C(F)(F)F)c4)c3)nn2)cn1
inactive: [10] 30%
active: [1] -38.3% | [2] -30.2% | [3] -48.4% | [4] -56% | [5] -18% | [6] -52.5% | [8] -63.1% | [9] 7.02%

N#Cc1ccc(NC(=O)CSc2ccc(-c3ccc(Br)cc3)nn2)cc1
inactive: [1] 57.9% | [2] 72.4% | [3] 73.5% | [4] 54.6% | [5] 103% | [6] 64.5% | [8] 89.4% | [10] 57.9% | [9] 42.6%

COC(=O)c1c(C(=O)OC)c2n(c1C)[C@@H]([C@@H](C)[C@H]1CC[C@H]3[C@@H]4CCC5=CC(=O)CC[C@]5(C)[C@H]4CC[C@]13C)SC2
inactive: [1] 40.2% | [2] 26.2% | [3] 58% | [4] 30.1% | [5] 57.9% | [6] 46% | [8] 71.8% | [10] 10.2%
active: [9] 2.64%

Cc1ccc(-c2nc3ccc(C(=O)N=Nc4c(O)[nH]c5ccc(Br)cc45)cc3[nH]2)cc1
inactive: [1] 113% | [2] 94.9% | [3] 95.3% | [4] 80.3% | [5] 114% | [6] 101% | [8] 137% | [10] 34.7%

Cc1ccc(-c2nc(Nc3ccccc3C(=O)O)c3ccccc3n2)cc1
active: [1] 5.75% | [6] 7.89%
inactive: [2] 13.1% | [3] 22.2% | [4] 12.6% | [7] 21.1% | [8] 21.6% | [10] 12.8% | [9] 10.9%

COc1ccc(/C(C)=N/N=C2C(=O)N(C)c3ccc(Br)cc32)cc1S(N)(=O)=O
inactive: [1] 81.7% | [2] 56.7% | [3] 68.7% | [4] 65.1% | [6] 69.3% | [7] 41% | [8] 99.6% | [10] 89.1% | [9] 84.6%

Cc1cc(C)nc(/N=C(\N)Nc2ccc(S(=O)(=O)Nc3nc(C)cc(C)n3)cc2)n1
inactive: [1] 107% | [2] 104% | [3] 111% | [4] 85% | [5] 105% | [6] 115% | [8] 112% | [10] 96.2% | [9] 104%

COc1ccc2[nH]cc(/C=N/Nc3cccc(Cl)n3)c2c1
active: [10] 9.72%
inactive: [1] 92% | [2] 44.2% | [3] 38.7% | [4] 33.5% | [5] 91.1% | [6] 47.8% | [8] 120% | [9] 14.8%

Cc1ccc(CNC(=O)Cc2ccc3c(c2)CN(C2CCC(=O)NC2=O)C3=O)cc1 (stereo not given)
active: [1] 0.232% | [3] 4.57% | [4] -21.3% | [8] -9.84% | [10] 8.32% | [9] -24.9%
inactive: [2] 54.5% | [5] 33.2% | [6] 30.5%

Cc1ccc(C(=O)N/C(=C2/OCCN2C)[P+](c2ccccc2)(c2ccccc2)c2ccccc2)cc1
inactive: [1] 81.1% | [2] 75.4% | [3] 86% | [4] 85.4% | [5] 102% | [6] 114% | [8] 122% | [10] 73.5% | [9] 84.4%

COC(=O)CC1CC1C1Cc2c(nc(N(C)S(C)(=O)=O)nc2C(C)C)-c2ccc(F)cc21 (stereo not given)
inactive: [1] 80.9% | [2] 87% | [3] 94.9% | [4] 71.5% | [5] 114% | [6] 86.6% | [8] 117% | [10] 61.5% | [9] 38.6%

O=c1c2ccccc2nc(COc2ccccc2)n1/N=C/c1ccc(N2CCOCC2)cc1
inactive: [1] 70.4% | [2] 69.7% | [3] 68% | [4] 69.3% | [6] 60.6% | [7] 51.9% | [8] 78.2% | [10] 97.7% | [9] 117%

CC[C@]12C=CCN3CC[C@@]4(c5cc(C#CCNc6ccc(C)c(Nc7nccc(-c8cccnc8)n7)c6)c(OC)cc5N(C)[C@H]4[C@@](O)(C(=O)OC)[C@@H]1OC(C)=O)C32 (stereo not given in full)
inactive: [1] 61.7% | [2] 55.9% | [3] 45.3% | [4] 46.9% | [5] 88% | [6] 51.4% | [8] 68.1% | [10] 18.8% | [9] 37.9%

C/C(=N\N=C\c1ccc(N(C)C)cc1)c1ccc2c(c1)Nc1ccccc1S2
inactive: [1] 84.6% | [2] 47.1% | [3] 49.8% | [4] 57.4% | [6] 50.8% | [7] 56.5% | [8] 86.4% | [10] 59.5% | [9] 34.3%

CCCCCc1ccc(S(=O)(=O)N(C(C)=O)c2cc(-c3csc(N(C)C(C)=O)n3)ccc2N2CCN(C)CC2)cc1
active: [10] -7.22%
inactive: [1] 35.1% | [2] 62.7% | [3] 21.2% | [4] 41.8% | [6] 30.1% | [7] 31.8% | [8] 123%

CC1(C)CC[C@]2(C(=O)N3CCOCC3)CC[C@]3(C)C(=CC[C@@H]4[C@@]5(C)CC[C@H](NCO)C(C)(C)[C@@H]5CC[C@]43C)[C@H]2C1
active: [1] -82% | [2] -87.8% | [3] -91% | [4] -100% | [6] -100% | [7] -96.2% | [8] -91.5% | [10] -33.8%

CC(=O)Nc1ccc(-n2cnc3cc(-c4ccc(O)cc4)ccc32)cc1F
inactive: [1] 36.3% | [2] 60.6% | [3] 21.5% | [4] 20.7% | [5] 49.2% | [6] 20.4% | [8] 72.4%
active: [10] 8% | [9] -0.0266%

Cc1ccc2nc(-c3ccc(-c4nnc(SCC(=O)Nc5ccc(Cl)cc5)o4)cc3)[nH]c2c1
active: [3] -3% | [6] 7.34%
inactive: [1] 95% | [2] 58.7% | [4] 56.6% | [7] 21.7% | [8] 73.9% | [10] 58.8% | [9] 35.6%

O=C(N/C(=C1/OCCN1Cc1ccccc1)[P+](c1ccccc1)(c1ccccc1)c1ccccc1)c1ccccc1
active: [1] -27.6% | [3] 7.37%
inactive: [2] 14.6% | [4] 83.1% | [6] 82.6% | [7] 79.5% | [8] 83% | [10] 13.3% | [9] 20.6%

CCOc1ccc(Nc2nc3ccccc3nc2Nc2ccc(OCC)cc2)cc1
active: [9] 9.99%
inactive: [1] 89% | [2] 46.6% | [3] 54.7% | [4] 54.9% | [6] 52.9% | [7] 51.4% | [8] 69.1% | [10] 23.7%

COc1ccc(CN2[C@H](C(=O)NCc3ccc(C(=O)NO)cc3)Cc3c([nH]c4ccccc34)[C@H]2C2CC2)cc1
inactive: [1] 44.9% | [2] 51.6% | [3] 70.5% | [4] 66.4% | [6] 76.4% | [7] 72.3% | [8] 65% | [10] 28.8% | [9] 26.6%
